Results filed as inconclusive are left out. A call without a number means that no potency is given here. The source made the active and inactive calls. Unless noted, calls come from the whole dose curve; as a rule, active = well fitted curve in the direction sought with a large enough effect; inconclusive = small, poorly fitted or top-dose-only effect, or another doubt; inactive = no such curve, though single readings can be large; an effect the other way counts as inactive or inconclusive.
Experiments:
[1] = biological target: Protein phosphatase 1D (Homo sapiens) (UniProt O15297); test: RapidFire Mass Spectrometry qHTS Assay for Modulators of WT P53-Induced Phosphatase 1 (WIP1) (AID 1347424);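 note: amount of dephosphorylated VEPPL-S-QETFS peptide product formed by WIP1; series mostly up to about 63 µM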
Method in brief: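 RapidFire mass spectrometry measured dephosphorylated peptide after 5 min room-temperature reaction of 2 uM VEPPL-pS-QETFS with 10 nM WIP1 (50 mM Tris-HCl pH 7.5, 30 mM MgCl2, 0.1 mM EGTA, BSA), following 1 hr compound preincubation; 1 uM isotope-labelled product standard.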

[2] = biological target: Protein phosphatase 1D (Homo sapiens) (UniProt O15297); test: Rhodamine-PBP qHTS Assay for Modulators of WT P53-Induced Phosphatase 1 (WIP1) (AID 1347425)
Method in brief: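 Read-out: Rhodamine-PBP fluorescence (ex 525/em 598 nm) for released Pi, read each minute for 11 min after adding 10 uM VEPPL-pS-QETFS; signal taken as f1 minus pre-substrate f0. Enzyme 5 nM WIP1 with 1 hr room-temperature compound preincubation.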

[3] = Primary qHTS for inhibitors of La Crosse Virus (LACV) - induced cell death in SH-SY5Y cells (AID 1508616);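 note: top concentration of the series differs between compounds; higher means more rescue of cells from virus-induced death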
Method in brief: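 Screening measures cell viability in LACV-infected SH-SY5Y cultures. Compound was added before virus (0.01 MOI), and ATP was detected by luminescence 6 days later.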

[4] = biological target: Calcium and integrin-binding protein 1 (Homo sapiens) (UniProt Q99828); test: Primary qHTS for Identification of Calcium Integrin Binding Protein 1 (CIB1) Competitor (AID 1508620);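 note: GST tagged CIB1 binding a fluorescein labelled alphaIIb integrin peptide tracer; top concentration of the series differs between compounds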
Method in brief: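 CIB1-GST (1 uM final) and compound incubated 15 min at room temperature before adding FITC-alphaIIb peptide tracer (100 nM final). Competition for binding read by fluorescence polarization (ex 480, em 540) after another 15 min at room temperature.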

[5] = Primary qHTS for small molecule stabilizers of the endoplasmic reticulum resident proteome: Secreted ER Calcium Modulated Protein (SERCaMP) assay (AID 1508630)
Method in brief: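 The SH-SY5Y reporter protocol was run at 3 concentrations up to 38.3 uM (primary) or 11 concentrations (follow-up): 16 h compound, 100 nM thapsigargin for 4 h, then extracellular luciferase luminescence.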

[6] = A High-Content qHTS Against Drug Library for the Identification of Small Molecules that Inhibit DYT1 Early Onset Primary Dystonia-Associated Cell Pathology (AID 1645839; calls by dose curve; note: series mostly up to about 46 µM)
Method in brief: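 High-content imaging quantified EGFP-TorsinA mislocalization in HEK293-derived cells inducibly expressing DYT1 mutant torsinA, after 48 h exposure to compound given together with tetracycline induction. Cell count served as a toxicity channel alongside %pathology.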

[7] = Primary qHTS for inhibitors of nuclear receptor binding SET domain protein 2 (NSD2) in an isogenic RCH-ACV NSD2 p.E1099K mutant (9B) (AID 1645876); note: nearly all actives have a fitted effect of over 70% in size; note: potency is the fitted concentration of half-maximal effect
[8] = Primary qHTS for inhibitors of nuclear receptor binding SET domain protein 2 (NSD2) in an RCH-ACV wild type WT cells (2C) (AID 1645877); note: nearly all actives have a fitted effect of over 70% in size; note: potency is the fitted concentration of half-maximal effect
[9] = biological target: Cytochrome P450 2C9 (Homo sapiens) (UniProt P11712); test: Cytochrome P450 family 2 subfamily C member 9 (CYP2C9) small molecule antagonists: luciferase biochemical (cell-free) qHTS assay (AID 1645842; active = well fitted curve in the direction sought with a large enough effect in the repeat runs; an effect the other way counts as inactive or inconclusive; note: nearly all actives have a fitted effect of over 55% in size; note: potency is the fitted concentration of half-maximal effect)
Method in brief: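 P450-Glo CYP2C9 system: proluciferin substrate with enzyme in mix containing 0.4% BSA, 10 min at room temperature, then NADPH regeneration solution added and incubated 1 h at 37C. Detection reagent stopped reaction; luminescence read after 20 min as RLU.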

[10] = biological target: Cytochrome P450 2D6 (Homo sapiens) (UniProt P10635); test: Cytochrome P450 family 2 subfamily D member 6 (CYP2D6) small molecule antagonists: luciferase biochemical (cell-free) qHTS assay (AID 1645840; active = well fitted curve in the direction sought with a large enough effect in the repeat runs; an effect the other way counts as inactive or inconclusive; note: nearly all actives have a fitted effect of over 55% in size; note: potency is the fitted concentration of half-maximal effect)
Method in brief: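 P450-Glo CYP2D6 system: proluciferin substrate converted by enzyme to luciferin, read by luminescence proportional to activity. Enzyme-substrate mix with compound 10 min at room temperature, then NADPH regeneration 1 h before detection reagent.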

Chain of Cytochrome P450 2C9 (Homo sapiens) (P11712 whole entry, looked up): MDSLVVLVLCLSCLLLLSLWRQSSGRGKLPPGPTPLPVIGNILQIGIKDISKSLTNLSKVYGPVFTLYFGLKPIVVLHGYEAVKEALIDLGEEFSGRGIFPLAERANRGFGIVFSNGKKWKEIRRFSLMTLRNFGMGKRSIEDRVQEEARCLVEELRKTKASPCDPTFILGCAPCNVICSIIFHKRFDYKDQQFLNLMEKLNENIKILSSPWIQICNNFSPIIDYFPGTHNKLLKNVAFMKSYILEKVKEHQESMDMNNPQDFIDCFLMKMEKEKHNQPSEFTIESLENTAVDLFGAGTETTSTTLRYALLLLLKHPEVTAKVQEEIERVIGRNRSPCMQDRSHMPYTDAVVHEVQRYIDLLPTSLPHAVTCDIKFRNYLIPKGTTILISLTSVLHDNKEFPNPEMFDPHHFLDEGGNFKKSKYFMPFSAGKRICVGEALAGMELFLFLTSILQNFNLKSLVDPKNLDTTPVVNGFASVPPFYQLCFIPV
Chain of Protein phosphatase 1D (Homo sapiens) (O15297 whole entry, looked up): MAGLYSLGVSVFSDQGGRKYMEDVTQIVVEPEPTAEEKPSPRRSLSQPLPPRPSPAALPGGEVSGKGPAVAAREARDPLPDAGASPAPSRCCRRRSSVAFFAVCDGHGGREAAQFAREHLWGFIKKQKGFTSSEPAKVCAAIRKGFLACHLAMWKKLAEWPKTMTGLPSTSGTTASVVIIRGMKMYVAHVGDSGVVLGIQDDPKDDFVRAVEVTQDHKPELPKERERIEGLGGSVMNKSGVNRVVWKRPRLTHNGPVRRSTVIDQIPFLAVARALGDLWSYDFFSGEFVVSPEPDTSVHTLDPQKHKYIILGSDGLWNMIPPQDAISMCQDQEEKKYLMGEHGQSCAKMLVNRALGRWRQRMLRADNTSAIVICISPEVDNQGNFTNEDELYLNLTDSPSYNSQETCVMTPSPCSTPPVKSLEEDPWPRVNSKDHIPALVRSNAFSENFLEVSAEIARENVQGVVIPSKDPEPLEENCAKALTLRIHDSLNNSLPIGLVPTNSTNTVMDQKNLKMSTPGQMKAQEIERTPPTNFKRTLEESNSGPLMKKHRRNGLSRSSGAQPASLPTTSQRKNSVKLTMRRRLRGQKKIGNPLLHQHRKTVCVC
Chain of Cytochrome P450 2D6 (Homo sapiens) (P10635 whole entry, looked up): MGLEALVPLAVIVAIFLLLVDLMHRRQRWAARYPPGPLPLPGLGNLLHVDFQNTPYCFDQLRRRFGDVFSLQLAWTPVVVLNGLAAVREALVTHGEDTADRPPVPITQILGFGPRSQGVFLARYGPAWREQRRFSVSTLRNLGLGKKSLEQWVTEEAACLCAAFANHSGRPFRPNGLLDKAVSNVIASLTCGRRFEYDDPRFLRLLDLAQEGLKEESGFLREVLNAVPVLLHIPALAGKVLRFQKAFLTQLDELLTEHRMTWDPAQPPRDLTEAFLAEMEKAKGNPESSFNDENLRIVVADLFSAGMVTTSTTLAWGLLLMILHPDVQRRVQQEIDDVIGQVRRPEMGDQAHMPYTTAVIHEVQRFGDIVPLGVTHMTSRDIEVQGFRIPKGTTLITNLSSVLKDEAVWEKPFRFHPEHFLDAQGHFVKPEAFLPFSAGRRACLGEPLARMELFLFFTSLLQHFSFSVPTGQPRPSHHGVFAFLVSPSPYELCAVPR
Chain of Calcium and integrin-binding protein 1 (Homo sapiens) (Q99828 whole entry, looked up): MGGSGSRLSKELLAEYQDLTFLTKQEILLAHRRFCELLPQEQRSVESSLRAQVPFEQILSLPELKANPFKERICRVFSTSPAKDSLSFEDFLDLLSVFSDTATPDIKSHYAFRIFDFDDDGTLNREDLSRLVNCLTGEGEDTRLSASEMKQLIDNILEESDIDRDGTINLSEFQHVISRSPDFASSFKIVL

Row | Compound | Potency [1] | outcome [2] | outcome [3] | Potency [4] | Potency [5] | Potency [6] | Potency [7] | Potency [8] | Potency [9] | Potency [10]
1 | CC1=C(C(=O)O)N2C(=O)[C@@H](NC(=O)[C@H](N)c3ccccc3)[C@H]2SC1 | inactive | inactive | inactive | inactive | inactive | inactive | inactive | inactive |  | 
2 | CN(C)CCOC(c1ccc(Cl)cc1)c1ccccn1 (configuration not stated) | inactive | inactive | inactive | inactive | inactive |  |  |  | inactive | 
3 | Cc1ccccc1OCC(O)CO (configuration not stated) | inactive | inactive | inactive | inactive | inactive | inactive | inactive | inactive |  | 
4 | CC(C(=O)O)c1cccc(Oc2ccccc2)c1 (configuration not stated) | inactive | inactive | inactive | inactive |  | inactive | inactive | inactive |  | inactive
5 | Nc1ccc(S(=O)(=O)Nc2cnc3ccccc3n2)cc1 | inactive | inactive | inactive | inactive |  |  | inactive | inactive | 15.5 µM (active) | inactive
6 | CCCCCCCCOc1ccc(C(=O)c2ccccc2)c(O)c1 | inactive | inactive | inactive | inactive |  | inactive | inactive | inactive | inactive | inactive
7 | CCCCNC(=O)NS(=O)(=O)c1ccc(N)cc1 | inactive | inactive | inactive | inactive |  | inactive | inactive | inactive | inactive | inactive
8 | C[C@]12CCC(=O)C=C1C=C[C@@H]1[C@@H]2CC[C@@]2(C)[C@H]1CC[C@@]21CCC(=O)O1 | inactive | inactive | inactive | inactive |  | inactive |  |  |  | inactive
9 | CCOC(=O)Nc1ccc2c(c1)N(C(=O)CCN1CCOCC1)c1ccccc1S2 | inactive | inactive | inactive |  | inactive | inactive |  |  |  | 
10 | C#C[C@]1(O)CC[C@H]2[C@@H]3CCC4=Cc5oncc5C[C@]4(C)[C@H]3CC[C@@]21C | inactive | inactive | inactive |  | inactive |  |  |  |  | 
11 | C[N+]12CCC(CC1)C(OC(=O)C(O)(c1ccccc1)c1ccccc1)C2 (configuration not stated) | inactive | inactive | inactive | inactive |  | inactive | inactive | inactive | inactive | 15.5 µM (active)
12 | CCN1CCN(C(=O)N[C@@H](C(=O)N[C@@H]2C(=O)N3C(C(=O)O)=C(CSc4nnnn4C)CS[C@H]23)c2ccc(O)cc2)C(=O)C1=O | inactive | inactive | inactive | inactive |  | inactive | inactive | inactive | inactive | inactive
13 | Oc1ccccc1C=NCc1ccccc1 | inactive | inactive | inactive | inactive |  | inactive | inactive | inactive | inactive | 
14 | c1ccc(CC2=NCCN2)cc1 | inactive | inactive | inactive | inactive | inactive |  | 8.41 µM (active) | 5.31 µM (active) | inactive | 
15 | OC[C@H]1O[C@@H](Oc2ccc(O)cc2)[C@H](O)[C@@H](O)[C@@H]1O | inactive | inactive | inactive |  | inactive | inactive |  |  | inactive | inactive

— PubChem BioAssay (NCATS)
